From PubChem BioAssay AID1259240 (Keith Lab, Institute of Cancer Science, University of …, 2017)
Active and inactive are the calls of the source. No stated cut-off is given here; in the data, active means fold change mostly below about -2 (no sharp cut-off); inactive means mostly above about -1.8.

Test: modulation of TERT promoter-driven luciferase – cell-based, luciferase reporter, human, primary screen (AID 1259240)
Conditions: A2780 TERT promoter luciferase reporter, 16 h; at 20 µM, fold versus average of vehicle-only wells

SMILES | fold change | outcome
Cc1ccccc1N1CC(O)(c2ccccc2)[N+]2=C1SCCC2 (stereo not given) | -1.05 (inactive) | –
O=c1/c(=C/c2ccc(F)cc2)sc2nc(-c3ccco3)nn12 | -1.22 (inactive) | –
Cc1cccc(-c2nc3s/c(=C4\C(=O)N(C)c5ccccc54)c(=O)n3n2)c1 | -1.34 (inactive) | –
O=C(Nc1ccc2snnc2c1)Nc1ccccc1Cl | -1.86 (inactive) | –
Cc1nnc2ccc(N3CCC(C(N)=O)(N4CCCCC4)CC3)nn12 | -1.03 (inactive) | –
CCNc1nc2c(c(=O)n(C)c(=O)n2C)n1Cc1ccc(Cl)cc1 | 1.15 (inactive) | –
CCN1C(=O)C(O)(CC(=O)c2ccc3c(c2)OCCO3)c2ccccc21 (stereo not given) | -1.17 (inactive) | –
Cc1ccc(-c2noc(-c3ccccc3Cl)n2)cc1 | -93.3 (active) | –
Cc1nc2cc(-c3ccccc3)nn2c(C)c1CCC(=O)NC(C)c1ccc2c(c1)OCCO2 (stereo not given) | -3.95 (active) | –
O=C(O)CCC(=O)N1CCc2cc(S(=O)(=O)N3CCc4ccccc4C3)ccc21 | 1.93 (inactive) | –
Cc1[nH]nc2c1C(c1ccccc1F)NC2=O (stereo not given) | -1.71 (inactive) | –
CN1C(=O)/C(=C/c2cn(CC(=O)N3CCCCC3)c3ccccc23)c2ccccc21 | -1.35 (inactive) | –
CSc1ccccc1NC(=O)c1onc(C)c1Cl | 1.5 (inactive) | –
CCCCNc1c(N2CCN(C(=O)OCC)CC2)c(=O)c1=O | 1.31 (inactive) | –
CCOC(=O)C1CCN(c2c(N3CCN(CC)CC3)c(=O)c2=O)CC1 | 1.21 (inactive) | –
C1=C(CCNc2nnc(Cc3cccnc3)c3ccccc23)CCCC1 | -1.15 (inactive) | –
COCCn1c(SCC(=O)NCC2CCCO2)nnc1-c1c[nH]c2ccccc12 (stereo not given) | – | inactive
N#Cc1ccccc1Cn1c(=O)n(-c2ccc(CC(=O)NCc3ccco3)cc2)c(=O)c2sccc21 | -1.2 (inactive) | –
CCc1cccc2c1NC(=O)C2(O)CC(=O)c1cccs1 (stereo not given) | 1.14 (inactive) | –
Cc1csc(NC(=O)C2CCCN2S(=O)(=O)c2cccc3cccnc23)n1 (stereo not given) | -1.27 (inactive) | –

SMILES | fold change | outcome
CCCc1nnc2n1Nc1nc3ccccc3nc1S2 | 1.62 (inactive) | –
CCOC(=O)Cn1c(=O)oc2cc(S(=O)(=O)N3CCCC3)ccc21 | -1.16 (inactive) | –
Cc1ccc(C2CC(=O)Nc3cc4c(cc32)OCCO4)cc1Br (stereo not given) | -1.14 (inactive) | –
CCc1c2c(nc3sc(C(=O)NCc4ccc5c(c4)OCO5)c(N)c13)CC(C)(C)CC2=O | -1.01 (inactive) | –
CCCN(CCC)C(=O)C1CCCN(S(=O)(=O)c2ccc3c(c2)oc(=O)n3C)C1 (stereo not given) | 1.49 (inactive) | –
CC(C)Oc1cc(O)c2c(=O)c(-c3ccc(O)cc3)coc2c1 | -6.88 (active) | –
Cc1cc(C(=O)Nc2ccc(F)cc2F)on1 | 1.55 (inactive) | –
Cc1nnc(NC(=O)Cn2c(=O)sc3ccccc32)s1 | -1.03 (inactive) | –
COc1ccccc1Nc1nc(N)nc(CN2CCN(C)CC2)n1 | -3.68 (active) | –
NC(=O)c1ccc(N=c2oc3ccccc3cc2S(=O)(=O)c2ccccc2)cc1 | 1.06 (inactive) | –
CCCc1nc2ccccc2c2nc(N)nn12 | -2.02 (active) | –
CCc1ccc2nc(Nc3nccc(C)n3)nc(C)c2c1 | 1.83 (inactive) | –
CCN1CCN(C(=O)c2cc3c(=O)[nH]c4ccccc4c3n2C)CC1 | 1.05 (inactive) | –
CCOC(=O)C1CCCN(c2c(N3CCC(C(N)=O)CC3)c(=O)c2=O)C1 (stereo not given) | -1.23 (inactive) | –
CCOC(=O)c1sc2nccc3c2c1N=CN3c1ccccc1 | -1.96 (inactive) | –
c1ccc(N2CCN(c3nc4ccccc4n4cnnc34)CC2)cc1 | 1.17 (inactive) | –
O=C(CSc1nnc(Cc2cc(=O)[nH]c(=O)[nH]2)n1-c1ccc(Cl)cc1)c1ccccc1 | -1.09 (inactive) | –
CCN(Cc1ccccc1)C(=O)C1CCCN1S(=O)(=O)c1cccc2nsnc12 (stereo not given) | 1.58 (inactive) | –
Cc1cc(C(=O)N2CCN(Cc3ccc4c(c3)OCO4)CC2)on1 | 1.36 (inactive) | –
CCOC(=O)c1ccc(-c2c(C(F)(F)F)oc3cc(O)c(CC)cc3c2=O)o1 | -2.58 (active) | –
